Results filed as inconclusive are left out. Calls of active or inactive are those of the source.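 How the source made its calls, unless noted: active means inhibition above 54%, about 3 SD of non-fluorescent compounds; inactive means the rest.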
Columns and labels:
[1] = yeast TOR pathway RPL19A-GFP modulators, primary screen, cell-based, S. cerevisiae, multiplex flow cytometry (AID 1862; in the data active means percent of DMSO control GFP below about 86%;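 further: lower values mimic rapamycin by blocking the RPL19A rise seen in DMSO cells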); conditions: S. cerevisiae RPL19A-GFP strain, flow cytometry fluorescence, 3 h; at 10 µM; stronger effect = lower value
[2] = modulators of MEP2-GFP levels in yeast, primary screen, S. cerevisiae, multiplex flow cytometry (AID 1867;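 active means GFP response, as percent of the DMSO control, above the screen-wide mean plus 3 SD, about 139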;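 further: median GFP channel fluorescence of barcode-gated MEP2-GFP cells measured by flow cytometry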); conditions: S. cerevisiae MEP2-GFP strain, 3 h, at 10 µM, stronger effect = higher value, 100% means same as DMSO wells
[3] = modulators of CIT2-GFP expression in yeast, primary screen, S. cerevisiae, GFP fusion, multiplex flow cytometry (AID 1870;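 active means percent response above a set limit, the screen-wide mean plus 3 SD, cut at about 130% in these data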;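 further: barcoded CIT2-GFP strain pooled with four other GFP strains with rapamycin as positive control; median GFP fluorescence per well over plate mean of DMSO wells so 100% = DMSO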); conditions: 3 h, at 10 µM, stronger effect = higher value
[4] = modulators of LAP4-GFP expression in yeast, primary screen, S. cerevisiae, multiplex flow cytometry (AID 1873;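 active means GFP signal, as percent of the solvent control, above the screen mean plus 3 SD, about 149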); conditions: 3 h, at 10 µM, stronger effect = higher value
[5] = modulators of AGP1-GFP expression in yeast TOR pathway, primary screen, cell-based, multiplex flow cytometry, S. cerevisiae (AID 1887;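 active means GFP signal above the screen-wide mean plus 3 SD, that is over about 124.5% of the solvent control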;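 further: AGP1-GFP fusion strain of S. cerevisiae within a five-strain barcoded multiplex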); conditions: 3 h, at 10 µM, stronger effect = higher value
[6] = inhibitors of CD8+ T cell-vesicle binding, pilot screen, LFA-1/ICAM-1 modulator project, MLPCN validation set, flow cytometry (AID 2523;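 active means response below a set limit, under 55% cells CD8-positive and vesicle-bound, and CD8 cells' 90th-percentile brightness under 279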;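 on vesicle binding response: mean PE anti-B7-1 fluorescence of CD8+ cells relative to row control; 100% = QL9-loaded vesicles with DMSO vehicle in the same plate row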); conditions: 2C mouse CD8+ T cells, at 7 µM, stronger effect = lower value; double positive events: measured here: CD8+/vesicle+ event percentage
[7] = molecular target: Integrin beta-1 (Homo sapiens) + Integrin alpha-4 (Homo sapiens) (UniProt P13612+P05556); test: inhibition of HUTS-21 binding to VLA-4, pilot screen, VLA-4 allosteric modulator project, U937 cells, HUTS-21 mAb, flow cytometry, validation set (AID 2674;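 active means inhibition above 50%, about 3 SD of the validation set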;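 further: antibody binding induced by the VLA-4 ligand LDV present at three times its Kd; 0% = LDV ligand with antibody and no compound and 100% = antibody without LDV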); conditions: HUTS-21 LIBS mAb binding, at 6.7 µM, stronger effect = higher value, binding induced by LDV ligand
Integrin beta-1 (Homo sapiens) + Integrin alpha-4 (Homo sapiens), sequence (P05556 whole entry, looked up): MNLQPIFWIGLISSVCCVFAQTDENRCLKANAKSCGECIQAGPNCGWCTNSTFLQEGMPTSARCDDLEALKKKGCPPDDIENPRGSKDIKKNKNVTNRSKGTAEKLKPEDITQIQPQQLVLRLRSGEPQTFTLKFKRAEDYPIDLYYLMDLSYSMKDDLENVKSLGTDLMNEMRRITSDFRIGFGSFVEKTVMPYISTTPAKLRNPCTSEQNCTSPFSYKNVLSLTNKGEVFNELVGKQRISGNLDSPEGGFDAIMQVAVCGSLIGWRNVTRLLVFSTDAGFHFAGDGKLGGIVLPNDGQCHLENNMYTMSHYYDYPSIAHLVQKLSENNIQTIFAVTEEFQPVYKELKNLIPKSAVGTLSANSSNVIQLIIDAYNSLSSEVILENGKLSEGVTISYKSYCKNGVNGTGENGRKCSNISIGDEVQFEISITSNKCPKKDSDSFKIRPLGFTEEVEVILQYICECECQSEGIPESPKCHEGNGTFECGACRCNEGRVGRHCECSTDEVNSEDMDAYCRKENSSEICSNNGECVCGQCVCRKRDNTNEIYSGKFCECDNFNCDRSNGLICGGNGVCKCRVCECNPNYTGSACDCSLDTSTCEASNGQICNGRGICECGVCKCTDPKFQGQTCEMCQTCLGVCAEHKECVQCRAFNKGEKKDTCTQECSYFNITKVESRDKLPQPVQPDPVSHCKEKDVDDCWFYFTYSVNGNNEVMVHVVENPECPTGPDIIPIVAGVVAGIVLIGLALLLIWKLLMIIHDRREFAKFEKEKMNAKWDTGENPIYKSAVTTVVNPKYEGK
Integrin beta-1 (Homo sapiens) + Integrin alpha-4 (Homo sapiens), sequence (P13612 whole entry, looked up): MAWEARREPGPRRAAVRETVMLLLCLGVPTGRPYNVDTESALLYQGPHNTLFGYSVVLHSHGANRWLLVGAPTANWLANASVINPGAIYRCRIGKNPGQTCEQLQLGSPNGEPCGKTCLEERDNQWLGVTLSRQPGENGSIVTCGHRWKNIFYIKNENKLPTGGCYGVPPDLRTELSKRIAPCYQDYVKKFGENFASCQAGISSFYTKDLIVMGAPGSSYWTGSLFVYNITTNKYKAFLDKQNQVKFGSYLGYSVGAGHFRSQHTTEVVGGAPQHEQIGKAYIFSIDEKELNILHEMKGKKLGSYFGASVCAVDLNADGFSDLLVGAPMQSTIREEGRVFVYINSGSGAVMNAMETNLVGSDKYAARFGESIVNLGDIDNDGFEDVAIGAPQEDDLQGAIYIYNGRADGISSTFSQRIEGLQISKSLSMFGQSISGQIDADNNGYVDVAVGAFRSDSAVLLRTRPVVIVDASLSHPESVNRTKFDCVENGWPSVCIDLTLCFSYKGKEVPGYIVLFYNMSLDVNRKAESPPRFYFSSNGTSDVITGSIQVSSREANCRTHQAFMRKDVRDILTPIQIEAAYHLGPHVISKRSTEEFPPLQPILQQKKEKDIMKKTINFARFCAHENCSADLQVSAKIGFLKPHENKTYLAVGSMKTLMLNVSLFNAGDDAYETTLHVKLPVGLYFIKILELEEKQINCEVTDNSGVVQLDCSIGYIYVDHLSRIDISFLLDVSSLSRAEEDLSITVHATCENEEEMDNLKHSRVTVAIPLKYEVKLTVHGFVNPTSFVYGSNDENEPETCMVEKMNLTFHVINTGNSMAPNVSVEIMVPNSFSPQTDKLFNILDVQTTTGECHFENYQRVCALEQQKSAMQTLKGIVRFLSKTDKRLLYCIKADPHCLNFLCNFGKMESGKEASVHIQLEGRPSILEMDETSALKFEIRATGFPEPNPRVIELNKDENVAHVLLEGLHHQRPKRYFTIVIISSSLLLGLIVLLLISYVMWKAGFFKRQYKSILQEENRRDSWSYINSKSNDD

[8] = superoxide lowering in aged yeast cells, pilot screen, validation compound set (AID 2706;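 active means superoxide response below 65% of plate, a cut near 3 SD across the whole screen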;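 further: yeast exposed to compound for one week at 30 degrees C before staining; 100% = mean of all compound wells on the same plate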); conditions: S. cerevisiae aging, superoxide DHE fluorescence; at 10 µM; stronger effect = lower value
[9] = molecular target: Beta-adrenergic receptor kinase 1 (Homo sapiens) (UniProt P25098); test: GRK2 binders displacing RNA aptamer, biochemical, validation, human GRK2, bead flow cytometry (AID 488806;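 active means aptamer binding inhibition above 30%, about 3 SD of noise from non-fluorescent compounds; inactive means inhibition at or below 30%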); conditions: bead-bound GRK2, FAM-aptamer displacement, at 10 µM, stronger effect = higher value
Beta-adrenergic receptor kinase 1 (Homo sapiens), sequence (P25098 whole entry, looked up): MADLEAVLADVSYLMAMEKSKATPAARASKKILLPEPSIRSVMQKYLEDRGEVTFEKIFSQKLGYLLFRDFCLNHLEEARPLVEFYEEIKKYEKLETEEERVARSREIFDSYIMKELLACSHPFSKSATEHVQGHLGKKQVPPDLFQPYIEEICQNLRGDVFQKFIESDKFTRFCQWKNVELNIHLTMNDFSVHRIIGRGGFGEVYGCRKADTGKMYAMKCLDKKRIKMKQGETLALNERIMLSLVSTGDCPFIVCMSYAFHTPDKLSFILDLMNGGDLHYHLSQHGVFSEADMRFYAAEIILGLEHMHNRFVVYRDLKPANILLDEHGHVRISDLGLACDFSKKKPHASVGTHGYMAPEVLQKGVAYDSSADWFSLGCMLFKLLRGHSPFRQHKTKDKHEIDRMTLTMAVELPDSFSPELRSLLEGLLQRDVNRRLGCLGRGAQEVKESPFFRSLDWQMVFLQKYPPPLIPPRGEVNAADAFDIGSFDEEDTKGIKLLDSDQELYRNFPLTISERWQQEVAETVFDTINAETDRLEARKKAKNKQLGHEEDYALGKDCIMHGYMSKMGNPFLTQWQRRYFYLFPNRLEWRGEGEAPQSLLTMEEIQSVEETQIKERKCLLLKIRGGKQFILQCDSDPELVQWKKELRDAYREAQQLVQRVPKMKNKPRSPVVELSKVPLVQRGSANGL

[10] = molecular target: Beta-2 adrenergic receptor (Homo sapiens) (UniProt P07550); test: beta2AR agonists driving receptor internalization, pilot screen, cell-based, FAP fluorogen, flow cytometry, validation set (AID 504459;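 active means percent response above 42, roughly 3 SD of non-fluorescent test compounds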;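 further: agonist-driven loss of surface beta2AR via internalization measured by FAP dye flow cytometry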); conditions: Am2.2-beta2AR cells, FAP surface receptor flow cytometry; at 10 µM; stronger effect = higher value
Beta-2 adrenergic receptor (Homo sapiens), sequence (P07550 whole entry, looked up, the tested form may be a part): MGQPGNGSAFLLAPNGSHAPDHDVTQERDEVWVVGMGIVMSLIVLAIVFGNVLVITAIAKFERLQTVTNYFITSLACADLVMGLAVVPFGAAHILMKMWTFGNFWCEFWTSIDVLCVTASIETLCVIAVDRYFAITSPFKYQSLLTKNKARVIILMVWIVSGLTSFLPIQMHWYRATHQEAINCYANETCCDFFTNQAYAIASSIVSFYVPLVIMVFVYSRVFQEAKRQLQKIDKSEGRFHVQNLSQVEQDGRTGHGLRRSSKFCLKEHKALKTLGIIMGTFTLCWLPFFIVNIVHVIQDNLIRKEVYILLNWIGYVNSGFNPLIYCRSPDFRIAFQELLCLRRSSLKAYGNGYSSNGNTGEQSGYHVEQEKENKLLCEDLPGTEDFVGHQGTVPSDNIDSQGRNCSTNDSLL

[11] = molecular target: AP-2 complex subunit beta (Homo sapiens) (UniProt P63010); test: inhibitors of arrestin peptide binding to AP2, pilot screen, biochemical, validation set, GST-AP2 beads, flow cytometry (AID 504541); conditions: FITC arrestin peptide, at 10 µM, stronger effect = higher value, AP2 beta2 appendage fragment, R879A mutant;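 further: AP2 carries R879A mutation and is captured from E. coli lysate; bead-bound FITC arrestin peptide fluorescence measuring arrestin peptide binding to AP2; 0% = DMSO wells and 100% = excess unlabeled arrestin peptide control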
AP-2 complex subunit beta (Homo sapiens), sequence (P63010 whole entry, looked up, the tested form may be a part, one chain of several): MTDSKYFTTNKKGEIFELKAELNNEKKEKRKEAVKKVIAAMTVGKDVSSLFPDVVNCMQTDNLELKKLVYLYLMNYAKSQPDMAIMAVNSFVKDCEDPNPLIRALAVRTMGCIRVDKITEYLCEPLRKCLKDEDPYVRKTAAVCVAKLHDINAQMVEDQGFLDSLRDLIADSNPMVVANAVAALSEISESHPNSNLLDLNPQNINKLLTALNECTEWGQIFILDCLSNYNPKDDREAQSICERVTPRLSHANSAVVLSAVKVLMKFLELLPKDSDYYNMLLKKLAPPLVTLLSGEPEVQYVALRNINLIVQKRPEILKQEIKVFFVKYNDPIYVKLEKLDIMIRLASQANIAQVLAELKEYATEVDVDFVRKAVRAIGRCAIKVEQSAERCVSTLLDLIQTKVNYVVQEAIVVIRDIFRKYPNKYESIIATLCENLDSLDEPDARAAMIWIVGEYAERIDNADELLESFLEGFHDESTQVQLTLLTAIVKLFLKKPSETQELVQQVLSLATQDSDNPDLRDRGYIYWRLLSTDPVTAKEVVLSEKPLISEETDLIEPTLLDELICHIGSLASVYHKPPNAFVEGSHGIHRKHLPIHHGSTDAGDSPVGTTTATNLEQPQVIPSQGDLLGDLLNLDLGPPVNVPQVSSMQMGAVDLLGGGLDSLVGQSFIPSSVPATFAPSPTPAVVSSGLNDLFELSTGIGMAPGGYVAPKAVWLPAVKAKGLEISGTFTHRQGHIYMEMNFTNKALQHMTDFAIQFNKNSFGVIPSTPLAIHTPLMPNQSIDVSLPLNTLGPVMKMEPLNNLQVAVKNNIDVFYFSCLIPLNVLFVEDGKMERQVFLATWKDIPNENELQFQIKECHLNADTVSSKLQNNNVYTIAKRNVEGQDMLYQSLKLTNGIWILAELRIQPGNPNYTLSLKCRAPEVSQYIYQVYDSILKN

[12] = yeast V-ATPase proton transport modulators, S. cerevisiae, pHLuorin, HTS validation (AID 504600; in the data active means response above about 15%;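 further: plate controls were DMSO for no effect and reference compound for full effect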); conditions: S. cerevisiae pHLuorin cytosolic pH, at 10 µM, stronger effect = higher value
[13] = tested on: anti-desmoglein-3 scFv antibody binding to human DSG3; test: inhibitors of anti-DSG3 scFv binding to DSG3, pilot screen, biochemical, validation compound set, bead-based, flow cytometry (AID 588368;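 active means binding below the plate cutoff, the plate median minus 3 SD, with a reading above zero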;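 further: signal is the median channel fluorescence of bead-bound GFP antibody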); conditions: Protein G beads, DSG3-Fc, scFv-GFP binding, at 10 µM, stronger effect = lower value
[14] = inhibitors of fungal efflux pumps CDR1, CDR2, MDR1, pilot screen, validation compound set, multiplex, phenotypic (AID 588506;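 active means efflux inhibition above 0.42, the validation set average plus 4 SD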;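 further: Nile Red retained in cells so higher fluorescence means more efflux inhibition; 0 = negative control wells and 1 = enniatin B 25 µM full block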); conditions: S. cerevisiae pump-expressing triplex, Nile Red efflux flow cytometry; at 10 µM; stronger effect = higher value; the pumps come from Candida albicans
[15] = molecular target: ATP-binding cassette sub-family B member 6 (Homo sapiens) (UniProt Q9NP58); test: ABCB6 transporter inhibitors, pilot screen, K562-ABCB6 cells, flow cytometry, validation set (AID 588550;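 active means inhibition above the screen-wide mean plus 3 SD, about 51%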;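 further: 0% = DMSO wells and 100% = benzethonium chloride 70 µM positive control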); conditions: K562-ABCB6 porphyrin accumulation, 1 h, at 10 µM, stronger effect = higher value
ATP-binding cassette sub-family B member 6 (Homo sapiens), sequence (Q9NP58 whole entry, looked up): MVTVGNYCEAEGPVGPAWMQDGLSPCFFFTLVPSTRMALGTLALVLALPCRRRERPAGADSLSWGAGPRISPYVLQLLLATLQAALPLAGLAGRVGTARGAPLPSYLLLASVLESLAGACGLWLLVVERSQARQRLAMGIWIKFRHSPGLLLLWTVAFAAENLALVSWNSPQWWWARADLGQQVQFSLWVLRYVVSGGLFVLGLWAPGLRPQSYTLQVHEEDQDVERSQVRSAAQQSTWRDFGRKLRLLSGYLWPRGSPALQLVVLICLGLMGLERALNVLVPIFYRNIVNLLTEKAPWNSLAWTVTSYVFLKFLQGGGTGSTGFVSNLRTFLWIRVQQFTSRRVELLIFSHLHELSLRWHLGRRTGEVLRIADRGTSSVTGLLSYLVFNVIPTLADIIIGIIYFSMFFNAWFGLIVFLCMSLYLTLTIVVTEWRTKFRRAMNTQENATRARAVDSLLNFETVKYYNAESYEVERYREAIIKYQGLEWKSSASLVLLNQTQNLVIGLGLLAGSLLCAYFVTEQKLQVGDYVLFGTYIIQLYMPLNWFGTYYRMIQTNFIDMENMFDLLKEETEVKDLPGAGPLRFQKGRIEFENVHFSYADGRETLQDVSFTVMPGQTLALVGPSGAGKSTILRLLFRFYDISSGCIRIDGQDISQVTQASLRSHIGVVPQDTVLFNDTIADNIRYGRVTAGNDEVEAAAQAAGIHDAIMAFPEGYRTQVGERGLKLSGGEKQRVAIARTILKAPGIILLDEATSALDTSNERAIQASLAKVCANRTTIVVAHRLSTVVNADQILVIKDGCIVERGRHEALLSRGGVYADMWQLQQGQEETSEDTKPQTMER

[16] = promoters of myeloid differentiation in arrested cells, primary screen, cell-based, GFP/MAC1 double positive, flow cytometry, validation set (AID 588685;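 active means differentiation response of at least 50%, scaled between solvent and reference control, from cells with both markers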;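 further: compound exposure lasts four days before antibody staining and flow analysis; 0% = DMSO wells and 100% = 5 µM fulvestrant positive control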); conditions: ER-HoxA9 marrow cells, stronger effect = higher value, normalized: vehicle 0, fulvestrant 100

COc1ccc(C(=O)Oc2ccc3c(C)cc(=O)oc3c2C(C)=O)cc1
inactive: percent of DMSO control GFP [1] 104% | GFP response vs DMSO [2] 103% | percent response of DMSO control [3] 108% | GFP response vs DMSO [4] 105% | GFP response, % of DMSO [5] 106% | vesicle binding response [6] 123% | inhibition [7] -5.11% | superoxide response (% of plate) [8] 103% | aptamer binding inhibition [9] -1% | response [10] 2.26% | inhibition [11] 5.55% | response [12] -3.4% | binding (% of control) [13] 107% | efflux inhibition (fraction of control) [14] 0.12 | inhibition [15] 14% | differentiation response [16] -19.2%
61.4%: double positive events [6]

O=C(CC(NC(=O)OCc1ccccc1)C(=O)O)OCc1ccccc1 (stereo not given)
63.2%: double positive events [6]
inactive: percent of DMSO control GFP [1] 106% | GFP response vs DMSO [2] 99.3% | percent response of DMSO control [3] 107% | GFP response vs DMSO [4] 98% | GFP response, % of DMSO [5] 99.5% | vesicle binding response [6] 160% | inhibition [7] 18.2% | superoxide response (% of plate) [8] 94.6% | aptamer binding inhibition [9] 4% | response [10] -5.78% | inhibition [11] -5.06% | response [12] -3.27% | binding (% of control) [13] 97.1% | efflux inhibition (fraction of control) [14] -0.07 | inhibition [15] 22% | differentiation response [16] -2.69%

COc1ccc(CCN(C)Cc2nc(Cc3ccc(OC)c(OC)c3)no2)cc1OC
62.5%: double positive events [6]
inactive: percent of DMSO control GFP [1] 100% | GFP response vs DMSO [2] 105% | percent response of DMSO control [3] 102% | GFP response vs DMSO [4] 109% | GFP response, % of DMSO [5] 108% | vesicle binding response [6] 222% | inhibition [7] 15.1% | superoxide response (% of plate) [8] 92.6% | aptamer binding inhibition [9] 1% | response [10] -13.9% | inhibition [11] 2.64% | response [12] 8.73% | binding (% of control) [13] 98.8% | efflux inhibition (fraction of control) [14] 0 | inhibition [15] 1% | differentiation response [16] 29.5%

CCCC(=O)Nc1ncnc2c1ncn2[C@@H]1O[C@@H]2COP(=O)(O)O[C@H]2[C@H]1OC(=O)CCC
inactive: percent of DMSO control GFP [1] 97.7% | GFP response vs DMSO [2] 130% | percent response of DMSO control [3] 97.9% | GFP response vs DMSO [4] 96.3% | GFP response, % of DMSO [5] 94.7% | vesicle binding response [6] 131% | inhibition [7] 4.52% | superoxide response (% of plate) [8] 96.8% | aptamer binding inhibition [9] 3% | response [10] -6.04% | inhibition [11] -3.95% | response [12] 1.56% | binding (% of control) [13] 98.3% | efflux inhibition (fraction of control) [14] -0.06 | inhibition [15] 7% | differentiation response [16] 5.73%
61%: double positive events [6]

O=c1[nH]c(=O)n(C2CCCO2)cc1F (stereo not given)
inactive: percent of DMSO control GFP [1] 93.5% | GFP response vs DMSO [2] 117% | percent response of DMSO control [3] 97.9% | GFP response vs DMSO [4] 81.4% | GFP response, % of DMSO [5] 95.6% | vesicle binding response [6] 137% | inhibition [7] -17.8% | superoxide response (% of plate) [8] 96.1% | aptamer binding inhibition [9] 7% | response [10] -4.34% | inhibition [11] -10.2% | response [12] 6.89% | binding (% of control) [13] 110% | efflux inhibition (fraction of control) [14] 0.09 | inhibition [15] 14% | differentiation response [16] 35.2%
60.9%: double positive events [6]

O=C(N/C(=C/C=C\c1ccccc1)C(=O)N1CCOCC1)c1ccc(Br)cc1
inactive: percent of DMSO control GFP [1] 98.4% | GFP response vs DMSO [2] 107% | percent response of DMSO control [3] 100% | GFP response vs DMSO [4] 123% | GFP response, % of DMSO [5] 115% | vesicle binding response [6] 185% | inhibition [7] 2.29% | superoxide response (% of plate) [8] 84.9% | aptamer binding inhibition [9] 1% | response [10] -28% | inhibition [11] 6.94% | response [12] 2.4% | binding (% of control) [13] 103% | efflux inhibition (fraction of control) [14] 0.42 | inhibition [15] 2% | differentiation response [16] -6.96%
65.2%: double positive events [6]

C1CCC(C(CC2CCCCN2)C2CCCCC2)CC1 (stereo not given)
62%: double positive events [6]
inactive: percent of DMSO control GFP [1] 97.9% | GFP response vs DMSO [2] 107% | percent response of DMSO control [3] 101% | GFP response vs DMSO [4] 130% | GFP response, % of DMSO [5] 116% | vesicle binding response [6] 170% | inhibition [7] -17.3% | superoxide response (% of plate) [8] 119% | aptamer binding inhibition [9] -11% | response [10] 26.4% | inhibition [11] -6.24% | response [12] 2.51% | binding (% of control) [13] 109% | efflux inhibition (fraction of control) [14] 0.12 | inhibition [15] -5% | differentiation response [16] -5.97%

O=C1[C@@H]2[C@H](Cc3ccc(O)cc3)N[C@]3(C(=O)Nc4ccccc43)[C@@H]2C(=O)N1c1ccc(F)cc1
inactive: percent of DMSO control GFP [1] 106% | GFP response vs DMSO [2] 103% | percent response of DMSO control [3] 100% | GFP response vs DMSO [4] 90.1% | GFP response, % of DMSO [5] 91.9% | vesicle binding response [6] 1070% | inhibition [7] 14.1% | superoxide response (% of plate) [8] 90% | aptamer binding inhibition [9] 2% | response [10] -3.4% | inhibition [11] 3.35% | response [12] -0.08% | binding (% of control) [13] 92.2% | efflux inhibition (fraction of control) [14] 0.3 | inhibition [15] 0% | differentiation response [16] 6.11%
61.1%: double positive events [6]

COc1ccc(CCN2C(=O)CSC2c2ccc(OC)c(OC)c2)cc1OC (stereo not given)
63.2%: double positive events [6]
inactive: percent of DMSO control GFP [1] 102% | GFP response vs DMSO [2] 118% | percent response of DMSO control [3] 87.2% | GFP response vs DMSO [4] 104% | GFP response, % of DMSO [5] 95.7% | vesicle binding response [6] 184% | inhibition [7] 9.13% | superoxide response (% of plate) [8] 104% | aptamer binding inhibition [9] 2% | response [10] -12.9% | inhibition [11] 8.66% | response [12] -1.47% | binding (% of control) [13] 100% | efflux inhibition (fraction of control) [14] 0.05 | inhibition [15] 1% | differentiation response [16] 21.6%

c1ccc(Nc2ccccn2)nc1
inactive: percent of DMSO control GFP [1] 98.6% | GFP response vs DMSO [2] 105% | percent response of DMSO control [3] 88.2% | GFP response vs DMSO [4] 115% | GFP response, % of DMSO [5] 100% | vesicle binding response [6] 190% | inhibition [7] -3.16% | superoxide response (% of plate) [8] 97.5% | aptamer binding inhibition [9] 3% | response [10] -8.84% | inhibition [11] -0.14% | response [12] -2.96% | binding (% of control) [13] 103% | efflux inhibition (fraction of control) [14] 0.26 | inhibition [15] 4% | differentiation response [16] 7.2%
59.3%: double positive events [6]
